High-throughput results deposited in PubChem by National Center for Advancing Translational Sciences (NCATS).
Most compounds without a hit are left out; they make up all but 0.99% or so of the library.
TRPML1 ag: qHTS for Agonists of the Human Mucolipin Transient Receptor Potential 1 (TRPML1); Mucolipin-1 (Homo sapiens), Q9GZU1; TRPML1-expressing cells, Ca2+ dye fluorescence, FDSS; activation, % (no concentration beside the values); actives 0.12% (n = 410,000); AID 624414, 2012; in the data active = activation above about 50%; inconclusive = mostly about 30% to 49%; also: 0% is about no effect
Target sequence (Q9GZU1 whole entry, looked up): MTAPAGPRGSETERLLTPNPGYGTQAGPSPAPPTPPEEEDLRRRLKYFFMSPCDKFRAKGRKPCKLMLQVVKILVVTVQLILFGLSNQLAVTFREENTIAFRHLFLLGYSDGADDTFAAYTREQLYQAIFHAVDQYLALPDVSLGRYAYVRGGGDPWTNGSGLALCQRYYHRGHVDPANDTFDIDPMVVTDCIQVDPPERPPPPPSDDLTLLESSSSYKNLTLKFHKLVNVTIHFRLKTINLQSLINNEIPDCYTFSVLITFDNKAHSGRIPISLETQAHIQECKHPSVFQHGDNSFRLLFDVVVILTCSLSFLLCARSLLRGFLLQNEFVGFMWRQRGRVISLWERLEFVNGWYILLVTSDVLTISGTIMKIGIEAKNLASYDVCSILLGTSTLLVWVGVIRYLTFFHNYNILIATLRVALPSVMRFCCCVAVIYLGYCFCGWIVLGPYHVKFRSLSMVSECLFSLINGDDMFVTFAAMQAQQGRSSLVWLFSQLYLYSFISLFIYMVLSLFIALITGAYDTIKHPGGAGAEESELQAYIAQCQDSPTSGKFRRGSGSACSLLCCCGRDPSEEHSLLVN
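In this qHTS format, compounds were pin-transferred onto Ca8-dye-loaded TRPML1-DL cells induced with Tet overnight, and intracellular Ca2+ fluorescence was recorded kinetically for 110 s after a 10 s baseline. A subsequent 4uM final 54-4 (EC80) addition followed by a second 110 s read served as the antagonist phase.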
TRHR enhancer: qHTS for Small Molecule Agonists and Allosteric Enhancers of Human TRH Receptor: Primary Screen for Enhancers. Thyrotropin-releasing hormone receptor (Homo sapiens), P34981. TRHR cells, fluo-8 calcium fluorescence, EC20 TRH enhancement. enhancement, % at 2 µM. actives 0.66% (n = 360,000); in the data active = enhancement above about 30%; also: 0% is about no effect
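Enhancer read-out: after compound pinning and an initial kinetic agonist-mode read, an EC20 of TRH (10 nM final) was injected and fluo-8 calcium signal (Ex 480/Em 530) followed at 1 s/cycle for 100 cycles in TRHR-expressing cells.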
TRPV1 agonist: HTS Assay for Compounds that Act as Agonists of the Vanilloid Receptor 1. TRPV1-expressing cells, Fluo-8 calcium influx, agonist mode. activation, % at 8.33 µM. actives 0.19% (n = 320,000). Transient receptor potential cation channel subfamily V member 1 (Homo sapiens), Q8NER1. AID 540275, 2011; in the data active = activation above about 80%; inconclusive = between about 30% and that limit; also: 0% is about no effect
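Fluo-8 calcium influx in TRPV1-expressing cells, kinetic read (ex 480/em 520 nm). Compound added and read 3 min for agonist activity, followed by capsaicin at EC20 final and 2 min further read for enhancement.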
TRPML1 blocker: qHTS for Inhibitors of the Human Mucolipin Transient Receptor Potential 1 (TRPML1) | Mucolipin-1 (Homo sapiens), Q9GZU1 | TRPML1-inducible cells, Ca2+ dye fluorescence, FDSS; hits give low values; inhibition of EC80 agonist-evoked calcium signal | activity change, negative = inhibition, % (test concentration not listed) | actives 0.02% (n = 390,000); in the data active = activity change below about -50%; inconclusive = between about -30% and that limit;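 also: stimulus is agonist 54-4 at its EC80 concentration; % is scaled to controls: 0 for no effect and ±100 for the full control effect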
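Calcium fluorescence in TRPML1-DL cells induced overnight with Tet: a 110 s read after compound pin addition, then a 110 s antagonist read after challenge with 54-4 at 4 uM final (EC80).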
TRPV1 potentiator: HTS Assay for Compounds that Act as Potentiators of the Vanilloid Receptor 1 | potentiation, % at 8.33 µM | AID 540277, 2011 | actives 0.02% (n = 320,000) | TRPV1-expressing cells, Fluo-8 calcium influx, capsaicin EC20 potentiation; in the data active = potentiation above about 80%; inconclusive = between about 30% and that limit; also: 0% is about no effect
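TRPV1-expressing cells were cultured overnight at 35.5C and loaded with Fluo-8 calcium dye for 40 to 90 min at room temperature. After a 10 s baseline, compound was added and calcium influx was read kinetically for 3 min (ex 480/em 520 nm).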
TRHR agonist: qHTS for Small Molecule Agonists and Allosteric Enhancers of Human TRH Receptor: Primary Screen for Agonists | Thyrotropin-releasing hormone receptor (Homo sapiens), P34981 | TRHR cells, calcium flux fluo-8, FDSS agonist mode | activation, % at 2 µM | actives 0.18% (n = 360,000); in the data active = activation above about 30%; also: 0% is about no effect
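Fluo-8-loaded TRHR cells; 10 s baseline, compound added, kinetic Ca2+ fluorescence read 1/s, agonist mode.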
* marks the source's active call; other numbers are inactive results; ? = inconclusive; / = no result shown.

SMILES	TRPML1 ag	TRHR enhancer	TRPV1 agonist	TRPML1 blocker	TRPV1 potentiator	TRHR agonist
Cc1cc2c(s1)c1cnn(Cc3ccccc3Br)c(=O)c1n2C	/	-2	/	/	/	-2
CCSc1ncc(Cl)c(C(=O)Nc2c(C(=O)Nc3ccccc3)oc3ccccc23)n1	0	3	/	11	/	0
C/C(CC(=O)Nc1cc(C)ccn1)=N\NC(=O)c1ccc(C)cc1	1	-5	5	-12	-1	0
COc1ccc(CCn2c(=S)[nH]c(=O)c3[nH]cnc32)cc1OC	0	/	/	/	/	/
COc1ccc(C(C)=O)cc1COC(=O)CNC(=O)c1ccc(Cl)cc1	1	-8	-5	2	?	-2
O=C(CBr)c1ccc(Oc2ccc(C(=O)C[n+]3ccccc3Cl)cc2)cc1	0	/	/	/	/	/
COc1cccc(NC(=O)Nc2ccncc2)c1	4	-4	?	12	-2	1
COC(=O)c1cc(NC(=O)c2cccc(C(F)(F)F)c2)c(=O)oc1C	0	0	8	8	-7	-2
CCOc1ccc(/C=C/C(=O)Nc2ccc(C(N)=O)cc2)cc1OC	-1	3	?	-10	-4	1
CC(C)(C)n1ncc2c(=O)n(Cc3ccc(Cl)c(OC(F)(F)F)c3)cnc21	5	/	/	10	/	/
CCCN(CCC)c1ccc(/C=C/c2ccc3cc(OCC)ccc3n2)cc1	22	-4	11	1	16	35*
Cc1c(NC(=O)/C(C#N)=C/c2ccc(-c3cc(Cl)ccc3Cl)o2)c(=O)n(-c2ccccc2)n1C	2	34*	-1	14	27	0
CC/C(=C\c1ccc(C(=O)OC)cc1)c1cc(OC)cc2oc3ccccc3c12	1	/	/	/	/	/
CN(C)c1ccc(/C=C2\C(Cl)=Cc3ccccc32)cc1	-1	/	/	/	/	/
CCc1ccc(/C=N/NC(=O)c2c[nH]c3ccccc23)s1	3	13	85*	-1	-14	0
O=S(=O)(c1cccc(F)c1)N1CCN(c2nc(-c3cccs3)nc3ccccc23)CC1	0	/	/	/	/	/
NCCCC(=O)N1c2ccccc2Sc2ccc(Cl)cc21	0	18	2	10	-10	3
O=c1cc(/C=C/c2ccc([N+](=O)[O-])cc2)c2ccccc2[nH]1	0	/	/	/	/	/
CCCC(=O)Nc1ccc(C(=O)NCCc2ccc(F)cc2)cc1	-1	34*	3	0	7	0
O=C(Cc1ccc(Oc2ccccc2)cc1)NO	0	/	/	/	/	/
CCN(CC)c1ccc2cc(-c3nnc(-c4ccncc4)o3)c(=O)oc2c1	116*	12	107*	?	?	285*
O=C(Nc1ccccc1)c1csc(-c2ccccc2)n1	3	-3	85*	5	23	-1
CCCCCCC1CCC(C(=O)N2CCOCC2)CC1 (stereo not given)	1	-2	89*	-2	-17	0
CCc1ccc(OCCCC(=O)NCc2ccccc2)cc1	0	1	83*	-21	-12	-1
Cc1ccccc1C(=O)Nc1cccc(OCc2cc(=O)n3c4c(sc3n2)CCCC4)c1	1	32*	/	6	/	-1
SMILES	TRPML1 ag	TRHR enhancer	TRPV1 agonist	TRPML1 blocker	TRPV1 potentiator	TRHR agonist
Cc1c(NC(=O)/C(C#N)=C/c2ccc(-c3ccc(Cl)cc3)o2)c(=O)n(-c2ccccc2)n1C	0	3	-4	-9	18	0
O=[N+]([O-])c1ccc([S+](=O)([O-])N2CCN([S+](=O)([O-])c3ccc4c(c3)OCCO4)CC2)c([N+](=O)[O-])c1	/	1	/	/	/	0
O=C(CCn1cccn1)N1CCCC(N2CCN(c3cccc(C(F)(F)F)c3)CC2)C1 (stereo not given)	1	34*	0	20	-10	0
COc1ccccc1C(=O)Nc1ccncc1	0	35*	1	-1	-6	0
Cc1ccc(CC#N)c(-c2c(CC#N)ccc(C)c2C)c1C	78*	/	/	-16	/	/
CCn1c(/C=C/c2ccc(O)cc2)nc2ccccc2c1=O	2	-4	-1	-17	5	-2
S=c1[nH]nc(-c2ccncc2)n1/N=C/c1cn(-c2ccccc2)nc1-c1ccccc1	-1	30*	4	5	3	0
CC(=O)NC(Cc1ccc([N+](=O)[O-])cc1)C(=O)NCC(N)C(=O)c1ccccc1 (stereo not given)	0	/	/	/	/	/
CCOC(=O)[C@H]1[C@H]2COc3ccc(Br)cc3[C@@H]2N2C(=O)c3ccc(C)cc3NC(=O)[C@@]12C	2	-2	80*	31	13	1
O=C1CN(C(=O)c2cccc(S(=O)(=O)N3CCCC3)c2)c2ccccc2N1	-1	41*	0	29	2	0
c1coc(CNc2nc[n+]3c4c2ncn4CC3)c1	0	/	/	/	/	/
Cc1cc(C)c(C(=O)N2CCCC(Nc3ccc(F)cc3)C2)o1 (stereo not given)	1	-8	83*	10	-6	0
COc1ccc(C2C(C(=O)c3cccs3)=C(O)C(=O)N2c2nnc(C)s2)cc1OC (stereo not given)	20	8	28	-11	-22	193*
N#CC1=C(N)Oc2cc(O)c(Cl)cc2C1c1ccccc1F (stereo not given)	?	8	?	7	20	55*
O=C(N/N=C/c1ccc2c(c1)OCO2)c1ccc2c(c1)OCO2	-1	-4	?	33	1	0
COc1ccc(S(=O)(=O)N2CCCCC2C(=O)O)cc1OC (stereo not given)	0	33*	0	18	?	0
O=C(OCc1c(Cl)nc2sccn12)c1cc2c(s1)CCCC2	0	33*	2	37	3	0
CCOC(=O)CNC(=O)C1CCCCC1	0	/	/	/	/	/
O=C(Cc1ccc2ccccc2c1)NO	0	/	/	/	/	/
O=C(Nc1cccc(OCc2cc(=O)n3c4c(sc3n2)CCCC4)c1)c1ccc(F)cc1	-1	4	/	6	/	-2
COc1ccc2c(c1C)CCC(C)(C#N)C2=O (stereo not given)	78*	/	/	-24	/	/
COc1cccc2cc(C(=O)NCCc3c(C)[nH]c4ccc(F)cc34)c(=O)oc12	3	39*	/	18	/	-1
CC1=CC(O)=NS(=O)(=O)O1	-1	/	/	/	/	/
